Bioassay records as filed in PubChem BioAssay.
Rows were chosen to be rich in hits. Some 12% of all compounds tested hit in one or more screens of this group.
HP1b binding inh = HP1-beta chromodomain-methylated histone interaction inhibition; AID 540317; Potency, µM (titrated, usually from 114 µM), without a hit: top-dose activity change, negative = inhibition, usual class: inhibitors; 390,000 compounds, 0.56% hits; AlphaScreen HP1-beta / biotin-H3K9me3 peptide binding; P83916; note: nearly all actives have a fitted effect of over 70% in size
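HP1-beta protein (50 nM final) preincubated 30 min at room temperature with biotinylated H3(1-18)K9me3 peptide (50 nM) in PBS pH 7.4, 0.01% Tween-20, then compound added for 30 min. AlphaScreen streptavidin donor/nickel chelate acceptor beads (10 ug/mL final), 30 min dark, luminescence read.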
Sfp PPTase inh = Sfp phosphopantetheinyl transferase inhibition | Q9F4F7 | Potency, µM, for inactives: largest response in the series, negative = inhibition, most hits filed as inhibitors | AID 1490 | Biochemical Sfp PPTase activity, qHTS | 310,000 compounds, 3.5% hits;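 note: the enzyme is Sfp with the accession as filed and its product quenches rhodamine fluorescence; 0% = enzyme reaction without inhibitor and -100% = no enzyme wells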
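With Hepes-Na pH 7.6 buffer containing 10 mM MgCl2, Sfp (15 nM) modified BHQ-2-YbbR (12.5 uM) using rhodamine-CoA (5 uM). Two reads 30 minutes apart at 525/598 nm yielded each well's rate.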
JMJD2A Tudor = blocks the human JMJD2A Tudor domain | O75164 | AlphaScreen JMJD2A-Tudor / H3K4me3 peptide binding | Potency, µM (doses to about 114 µM), inactives show top-dose activity change, negative = inhibition, actives largely listed as inhibitors | 390,000 compounds, 4.4% hits; note: % is set by controls: 0 for no effect and ±100 for the full control effect; nearly all actives have a fitted effect of over 50% in size
Target sequence (O75164 whole entry, looked up, the tested form may be a part): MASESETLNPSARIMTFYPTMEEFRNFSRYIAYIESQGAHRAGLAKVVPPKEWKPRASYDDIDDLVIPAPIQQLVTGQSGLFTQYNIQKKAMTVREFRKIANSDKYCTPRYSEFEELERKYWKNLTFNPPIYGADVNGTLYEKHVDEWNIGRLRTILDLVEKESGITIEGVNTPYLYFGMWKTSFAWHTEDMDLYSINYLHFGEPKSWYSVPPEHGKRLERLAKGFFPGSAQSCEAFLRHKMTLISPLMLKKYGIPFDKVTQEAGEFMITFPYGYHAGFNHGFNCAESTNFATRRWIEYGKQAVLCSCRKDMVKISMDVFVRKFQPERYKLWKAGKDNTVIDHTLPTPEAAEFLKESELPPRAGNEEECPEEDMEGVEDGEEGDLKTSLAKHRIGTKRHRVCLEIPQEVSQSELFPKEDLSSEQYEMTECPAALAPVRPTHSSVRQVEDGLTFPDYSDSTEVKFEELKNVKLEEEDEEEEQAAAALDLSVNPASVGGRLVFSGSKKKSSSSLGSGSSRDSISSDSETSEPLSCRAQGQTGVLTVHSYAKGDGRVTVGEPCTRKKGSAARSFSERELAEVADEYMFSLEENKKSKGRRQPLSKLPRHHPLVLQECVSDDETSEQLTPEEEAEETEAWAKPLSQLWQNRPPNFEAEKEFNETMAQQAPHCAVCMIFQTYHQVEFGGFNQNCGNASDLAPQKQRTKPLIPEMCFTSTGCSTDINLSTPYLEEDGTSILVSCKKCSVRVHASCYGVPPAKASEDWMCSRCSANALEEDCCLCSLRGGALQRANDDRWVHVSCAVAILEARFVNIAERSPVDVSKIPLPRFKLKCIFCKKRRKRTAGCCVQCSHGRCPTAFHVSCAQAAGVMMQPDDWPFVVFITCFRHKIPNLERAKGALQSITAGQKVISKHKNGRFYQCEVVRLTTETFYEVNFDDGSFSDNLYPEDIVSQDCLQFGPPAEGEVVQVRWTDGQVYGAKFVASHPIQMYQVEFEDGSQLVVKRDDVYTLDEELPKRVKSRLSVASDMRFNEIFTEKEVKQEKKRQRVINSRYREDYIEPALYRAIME
BAZ2B block = inhibitors of human BAZ2B bromodomain. Q9UIF8. AlphaScreen BAZ2B-H3K14Ac peptide displacement. Potency, µM (titrated, usually from 114 µM), without a hit: top-dose activity change, negative = inhibition, actives largely listed as inhibitors. 360,000 compounds, 4.4% hits. AID 504333; note: % is set by controls: 0 for no effect and ±100 for the full control effect; nearly all actives have a fitted effect of over 60% in size
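Multi-concentration screen (max 110 uM) measuring displacement of acetylated histone H3 peptide from BAZ2B by AlphaScreen, using 50 nM protein, 50 nM peptide and 10 ug/mL streptavidin donor plus Ni-chelate acceptor beads.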
G9a block = inhibitors of human histone lysine methyltransferase G9a. Potency, µM (top dose mostly 102 µM), without a hit: at the top dose activity, negative = inhibition, usual class: inhibitors. 350,000 compounds, 8.8% hits. G9a H3K9 monomethylation, AlphaScreen, 2 h. AID 504332; note: % is set by controls: 0 for no effect and ±100 for the full control effect; nearly all actives have a fitted effect of over 75% in size
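Using a bead-based AlphaScreen, monomethylated H3K9 product from 2 h room-temperature reactions (G9a 20 nM, peptide 500 nM, SAM 20 uM) was detected with 0.5 ug/mL rabbit anti-H3K9me1 antibody.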
Starred values were filed as active, the others as inactive; ? = inconclusive; · = no result shown; [ ] = remark or other dose. Calls come from the whole dose curve; as a rule, active = well fitted curve in the direction sought with a large enough effect; inconclusive = small, poorly fitted or top-dose-only effect, or another doubt; inactive = no such curve, though single readings can be large; an effect the other way counts as inactive or inconclusive. Potency is the fitted concentration of half-maximal effect.

SMILES	HP1b binding inh	Sfp PPTase inh	JMJD2A Tudor	BAZ2B block	G9a block
Cc1c(O)c(CN(C)C)cc2c1oc(=O)c1ccccc12	0%	9%	-10%	-5%	?
O=C(Cc1nn[nH]n1)c1ccccc1O	-9%	-24%	45µM*	-8%	-4%[59 µM]
COc1ccc(CNC(=O)C(C)Sc2ccc(S(=O)(=O)N3CCOCC3)cn2)cc1 (stereo not drawn)	40%	·	3%	-3%	32µM*
Cc1cc2c(s1)c1cnn(Cc3ccc(F)cc3)c(=O)c1n2C	·	·	-27%	·	·
COc1ccc(CNC(=O)C2CCCN2C(=O)NCc2ccccc2)cc1 (stereo not drawn)	43%	19%	8%	-21%	48%
Cc1cc2ccccn2c1C(=O)c1nc(NCc2ccccc2)ncc1Cl	34%	-6%	?	?	-37%
CCC(=O)NC(=S)NNC(=O)c1ccccc1[N+](=O)[O-]	38%	10µM*	-9%	?	3.2µM*
COCCn1c(=O)c(-c2ccc(OC)cc2)nc2cnc(N3CCOCC3)nc21	·	21%	·	·	0%[0.501 µM]
CC(C)(C)OC(=O)N1CCC(c2c(C(=O)NC3CCN(Cc4ccccc4)CC3)cnn2-c2cccc(F)c2)CC1	10%	·	-21%	3%[57.1 µM]	-25%[59 µM]
CC1CN(S(=O)(=O)c2cccc(-c3csc(-c4ccccc4)n3)c2)CC(C)O1 (stereo not drawn)	-5%	-6%	-1%	0%	18µM*
Cc1ccc(NC(=O)C2=CC(c3ccc(C)cc3)=NS(=O)(=O)N2C)cc1	3%	14%	?	1%	40µM*
C#CCOCCOCCOCCNc1nc(N2CCN(C(=O)[C@H](CCCCN)n3cc(C(N)CC(C)C)nn3)CC2)nc(N2CCN(C(=O)[C@H](CCC(=O)O)n3cc(C(N)[C@H](C)CC)nn3)CC2)n1 (stereo partly drawn)	49%	5%	50µM*	50µM*	-136%[59 µM]
O=C(CN1C(=O)S/C(=C\c2cccc(Cl)c2)C1=O)NC1C=CS(=O)(=O)C1 (stereo not drawn)	39%	6%	0%	-5%	1%
C=C1c2ccccc2O[C@H](C(=O)OCC)[C@@H]1CCC(C)C (tested in a mixture with another compound)	·	0%	·	·	42%
O=C1CCc2cc(S(=O)(=O)Nc3cccc(B(O)O)c3)ccc2N1	·	·	4%	·	·
COc1ccc(N2CCN(C(=O)c3ccc(CS(=O)Cc4ccc(Cl)cc4)o3)CC2)cc1 (stereo not drawn)	-6%	1%	?	?	50µM*
CCn1c(N)c(C(=O)NCCOC)sc1=S	?	56µM*	3%	5%	20%[12.7 µM]
CN(C)c1ccc(NC(=O)CSc2nc3ccccc3c(=O)n2C2CCCCC2)cc1	?	21%	7.9µM*	10µM*	7.9µM*
COc1ccc(N(C(=O)c2ccc(OC)c(OC)c2)S(=O)(=O)c2ccc(Cl)cc2)cc1	2%	·	-17%	?	?
CC1=C(C(=O)Nc2ccccc2)C(c2ccccc2[N+](=O)[O-])NC(=O)N1 (stereo not drawn)	17%	20µM*	-14%	-36%	?
CC(=O)NC(C(=O)O)C(C)(C)SN=O (stereo not drawn)	·	1%	·	·	·
Cc1ccc2nc(-c3ccc(NC(=O)COC(=O)c4ccc(=O)[nH]c4)cc3)sc2c1	-17%	-8%	45µM*	-1%	-15%[59 µM]
Cc1cc(C)c2nc(NC(=O)C3CC(=O)N(Cc4ccco4)C3)sc2c1 (stereo not drawn)	?	0%	?	40µM*	-26%[59 µM]
COc1ccc(C2=NN3C(C2)c2ccccc2OC3c2cccs2)cc1 (stereo not drawn)	27%	10%	-20%	?	40µM*
Cc1cccc(C(c2sc3nc(-c4ccco4)nn3c2O)N2CCN(c3ccccc3F)CC2)c1 (stereo not drawn)	-16%	·	?	-38%	?
SMILES	HP1b binding inh	Sfp PPTase inh	JMJD2A Tudor	BAZ2B block	G9a block
COC(=O)c1cccc2c1-c1ccccc1/C2=N\NC(N)=O	-3%	-5%	-15%	-7%	-8%[2.33 µM]
O=C(Cn1c(-c2ccccc2)c[n+]2ccsc12)c1ccc(Br)cc1	-4%	13%	-15%	-22%	?
Cn1c(=O)c2c(-c3ccccc3)n(Cc3cccnc3)cc2n(C)c1=O	36%	-4%	-18%	2%	10µM*
CCOc1ccc(-n2c(SCC(=O)N3CCCCC3)nc3c([nH]c4ccccc43)c2=O)cc1	23%[57 µM]	·	-1%	-1%	7%[59 µM]
O=c1cc(CSc2ccc(Cl)cc2)nc(-c2ccccn2)[nH]1	16%	8%	79µM*	28µM*	37%
O=C(NNC(=S)Nc1ccccc1Cl)c1ccncc1	3%	8%	-23%	-3%	?
Cc1ccc(NC(=O)C2CCN(C(=O)[C@@H]3Cc4ccccc4CN3)CC2)c(C)c1	35%	2%	-32%	-12%	45µM*
Cc1ccc(S(=O)(=O)N(CC(=O)Nc2ccccc2)C(=O)N2CCN(C)CC2)cc1	22%	·	2%	3%	2%
CCC1CC(/C(C)=N/NC(N)=O)OC1=O (stereo not drawn)	16%	20%	-6%	-13%	-10%[59 µM]
CCN1CCN(C(=O)c2ccc3c(c2)N(Cc2ccccc2F)C(=O)c2ccccc2S3=O)CC1 (stereo not drawn)	31%	·	-15%	-14%	?
COC(=O)[C@@H]1CC[C@H](C)[C@@H](c2ccc(C)cc2)N1C(=O)c1ccc(/C=N/O[C@@H](C)CN2CCCCc3nc(C)c(C)cc32)cc1	·	25µM*	·	19%	32µM*
O=C(c1cccc(N2C(=O)C3CC=CCC3C2=O)c1)N1CCCCCC1 (stereo not drawn)	12%	-5%	-25%	1%	9%[59 µM]
C(=N\Nc1ccc2ccccc2n1)/c1ccc2c(c1)OCCO2	-6%	-59%	?	?	?
O=C(N/N=C/c1cc(Br)ccc1O)c1ccncc1	35%	27%	28µM*	20µM*	59%[12.7 µM]
Cc1ccc(S(=O)(=O)NC(C)(C)CN2CCCCC2)cc1	20%	16%	-14%	-4%	35%
CCC(C)NS(=O)(=O)c1ccc(S(=O)(=O)N2CC=C(c3ccc(F)cc3)CC2)cc1 (stereo not drawn)	?	15%	?	-26%	10µM*
O=C1/C(=C\c2ccco2)SC(=S)N1c1ccc(O)cc1	-31%	16µM*	?	35µM*	40µM*
COCCOC(=O)/C(=C/c1ccc(OC(=O)c2ccccc2)cc1)C(C)=O	36%	?	-6%	-2%	50µM*
Oc1c(CN2CCCC(C(F)(F)F)C2)cc(Cl)c2ccccc12 (stereo not drawn)	-2%	-12%	-24%	-29%	40µM*
C#Cc1ccc(CN2CCCC(C(=O)Nc3ccccc3Oc3cccnc3)C2)cc1 (stereo not drawn)	31%	9%	-13%	-24%	-14%
Cc1cc(C)cc(NC(=O)CN2CCc3ccccc3C2)c1	-44%	-8%	40µM*	32µM*	27%[0.501 µM]
CCOc1c(Br)cc(/C=C2\N=C(C)OC2=O)cc1Br	24%	8%	-22%	-1%	3%
Cc1cc(F)ccc1NC(=O)CCSc1nc(-c2ccco2)cc(C(F)(F)F)n1	43%	·	1%	-1%	-4%[59 µM]
COc1ccc(-c2cc(C(F)(F)F)nc(-n3nc(C(F)(F)F)cc3C)n2)cc1	110%	·	33%	32%	48%[59 µM]
